HEK293 viab = cell viability loss counter-screen | HEK-293-SNCA-luc viability, GF-AFC fluorescence, 24 h | Potency, µM (doses to about 57.1 µM), without a hit: at the top dose activity change, negative = cytotoxicity, usual class: cytotoxic | actives 0.12% (n = 150,000) | AID 1671193;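 also: potency is read from the fitted curve at half-maximal effect; 0% = DMSO-treated cells and -100% = medium-only wells without cells; nearly all actives have a fitted effect of over 30% in size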
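HEK-293-SNCA-luc cells (1500/well) plated 24 h, then exposed 24 h to a dilution series; GF-AFC added 30 min at 37C, fluorescence 405/540 nm; normalised to medium-only and DMSO wells, Hill fit.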
SNCA expr inh = reduces expression of the alpha-synuclein gene | HEK-293 SNCA-luciferase knock-in, luminescence, 24 h | Potency, µM (highest dose often 57.2 µM), for the others: top-dose activity change, negative = inhibition, actives largely listed as inhibitors | actives 0.17% (n = 140,000) | AID 1671194;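 also: potency is read from the fitted curve at half-maximal effect; plate controls were DMSO cells for no effect and cell-free wells for full effect; nearly all actives have a fitted effect of over 45% in size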
KDM5B inhibitor = inhibitors of human KDM5B histone demethylase. Q9UGL1. KDM5B demethylase, FDH-coupled NADH fluorescence (FDH is formaldehyde dehydrogenase). Potency, µM (titrated, usually from 57.7 µM), actives largely listed as inhibitors. actives 2.6% (n = 220,000); also: potency is read from the fitted curve at half-maximal effect; 0% is about no effect; nearly all actives have a fitted effect of over 70% in size
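Coupled FDH/NAD⁺ fluorescence readout. KDM5BΔAP 200 nM final; compound titration, 10 min RT preincubation; substrate mix 12.5 µM H3K4me3, 25 µM 2-OG, 50 µM Fe(II), 100 µM ascorbate, 0.25 mM NAD⁺, 0.25 U/mL FDH; ΔRFU over 30 min.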
IP6K1 inh = IP6K1 kinase inhibition; Q92551; IP6K1 kinase, ADP-Glo luminescence, 2 h; active compounds read low; activity change, % (series mostly up to about 58 µM); actives 0.81% (n = 140,000); AID 1645851; in the data active = activity change below about -25%; also: % is scaled to controls: 0 for no effect and ±100 for the full control effect
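ADP-Glo luminescence measures ADP made by human IP6K1 during a 2 h RT reaction with ATP/IP6 (mix at 1.3 mM/130 uM); top library doses 57.5 and 19.1 uM final.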
The depositor's hits bear a star; i = inactive; ? = inconclusive; · = not tested or not shown; [ ] = dose if it differs, or a comment. Shown are actives, neighbours in structure and some others; about 2.8% of the full set was active somewhere. Unless noted, calls follow the shape of the dose curve; as a rule, active = well fitted curve in the direction sought with a large enough effect; inconclusive = small, poorly fitted or top-dose-only effect, or another doubt; inactive = no such curve, though single readings can be large; an effect the other way counts as inactive or inconclusive.

SMILES	HEK293 viab	SNCA expr inh	KDM5B inhibitor	IP6K1 inh
CCOc1ccc(CCNC(=O)c2cn(C)c3ccc(S(=O)(=O)N4CCCCC4)cc3c2=O)cc1OCC	-2%	23%	?	-27*
COC1CCC12CCN(C(=O)c1cccc(C)c1)CC2 (configuration not stated)	-9%	-1%	i	-5
c1ccc(-c2noc(-c3cncnc3NCC3CCCCC3)n2)cc1	3%	31%	28µM*	-7
O=C(Nc1cccc(Cl)c1)c1cnc(N2CCOCC2)c2ccccc12	·	·	i	·
COc1nccnc1NC1CCN(C(=O)COc2ccccc2C)CC1	-1%	-6%	32µM*	1
CCOCc1nc(C2CCCN(C(=O)COC)C2)no1 (configuration not stated)	-3%[12.5 µM]	?	i	-2
COc1ccc(-c2nccn3cc(C(=O)NCc4nc5ccccc5n4C)nc23)cc1	-26%	-5%	7.9µM*	16
COc1ccc(-c2ccc3nnc(CNC(=O)CCc4cccc(OC)c4)n3n2)cc1	-14%	12%	?	8
CC1(COc2ccccc2)COc2ccc(C(=O)NCc3cccs3)cc2N1 (configuration not stated)	-1%[87.6 µM]	9%[87.6 µM]	32µM*	13
Cc1nc2scc(CC(=O)NCc3ccco3)n2c(=O)c1-c1cc(C)n(-c2cc(F)ccc2F)n1	9%	-20%	25µM*	-5
Cc1ncnc(N2CCN(C(=O)C3CCN(C(=O)C4CC4)CC3)CC2)c1C	1%	9%	i	18
COc1ccc2[nH]c(=O)c(CCC(=O)N3CCCC3)cc2c1	-4%	19%	?	34
CCCN1CCN(C(=O)c2ccc(-c3ccc(N4CCCCC4)nc3)cc2)CC1	3%	23%	25µM*	-3
CCc1noc(-c2cccn3c(CNC(=O)c4cccc(N(C)C)c4)nnc23)n1	-16%	21%	i	9
O=C(N[C@H]1CO[C@H]2[C@@H]1OC[C@@H]2Nc1nccc(-c2cccc(F)c2)n1)c1ccccc1	4%[87.6 µM]	?	?	0
O=C(NC1CCN(c2cnn(CC3CC3)c(=O)c2)CC1)c1ccc2c(c1)OCO2	?	5%	i	8
Cc1cccc2ncc(C(=O)NCc3cc4n(n3)CCCNC4)c(=O)n12	-1%	-9%	28µM*	13
COCCn1cnc2ccc(-c3cccc(O)c3)nc2c1=O	1%[87.6 µM]	?	i	-1
CN(C)c1ccc(CN2CCC3(CC2)CC(=O)c2ccccc2O3)cc1	-9%	25%	i	8
O=C(Cc1ccccc1)N1CCC(Oc2cnc3c(ccn3-c3cncnc3)c2)CC1	?	?	i	-1
O=C(/C(=C\c1ccc(-c2ccccc2Cl)o1)c1nc2ccccc2o1)c1ccccc1	·	·	i	·
O=C(CN1C(=O)NC2(CCOCC2)C1=O)Nc1ccccc1Cl	16%	-3%	i	8
Cc1noc2c(-c3cccnc3NCc3cccnc3)cc(-c3ccccc3)nc12	-3%[87.6 µM]	-10%[87.6 µM]	?	-15
COC(=O)[C@@H]1Cc2nc[nH]c2CN1Cc1ccc([N+](=O)[O-])cc1	4%[87.6 µM]	-27%[87.6 µM]	28µM*	25
O=C1NCCCc2[nH]c(-c3cnn(-c4cccc(F)c4)c3)nc21	-17%	76%	28µM*	-3
SMILES	HEK293 viab	SNCA expr inh	KDM5B inhibitor	IP6K1 inh
Cc1cc(F)ccc1Nc1ncncc1-c1nc(-c2ccccc2)no1	-9%	?	7.9µM*	-13
Cc1cc(C)cc(-c2ccc(CN)cc2)c1	?	?	i	-13
N#Cc1nccnc1N1CCN(C2CCC3(CCNCC3)CC2)CC1	-25%	6%	22µM*	12
Cc1ccc(C(=O)N2CCc3c(nc4cc(-c5ccccc5)[nH]n4c3=O)C2)cn1	2%	17%	25µM*	22
CCN1CC(C(=O)N2CCN(Cc3cc(OC)ccc3OC)CC2)CC1=O (configuration not stated)	-7%	1%	i	-8
Cc1cccc(Nc2ncncc2-c2nc(-c3ccccc3)no2)c1C	-1%	-30%	28µM*	-12
O=C(Nc1ccc(Cl)cc1F)N1CCc2nc3cc[nH]n3c(=O)c2C1	-1%	7%	32µM*	0
O=C(NCc1cccs1)C1CCN(c2nc3ncccc3o2)CC1	7%[87.6 µM]	12%[87.6 µM]	32µM*	-1

From PubChem BioAssay
